Screening results deposited in PubChem by The Scripps Research Institute Molecular Screening Center.
TEAD-YAP block: TEAD-YAP interaction inhibition, primary screen, TEAD-YAP interaction inhibitor project, luminescence, HEK-TIYL cells | TEAD-Gal4/YAP UAS-luciferase luminescence | 1.4% of 640,000 active | inhibition, % at 9.12 µM | AID 1259422, 2018; in the data active = inhibition above about 32%;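 also: 0% = median of test compound wells and 100% = reference inhibitor wells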
GPR151 activ: activators of human GPR151, primary screen, cell-based, PathHunter beta-arrestin, luminescence; G-protein coupled receptor 151 (Homo sapiens), Q8TDV0; PathHunter beta-arrestin GPR151 cells; activation, % at 11.2 µM; 1% of 650,000 active; in the data active = activation above about 4.9%;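 also: 0% = median of compound wells and 100% = cells with positive control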
FBW7 act: FBW7 E3 ligase activators, primary screen, biochemical, AlphaScreen, human. F-box/WD repeat-containing protein 7 (Homo sapiens), Q969H0. AlphaScreen FBW7–phospho-cyclin E peptide binding, activator screen. normalized activity (activation), % at 26.1 µM. 0.13% of 650,000 active; in the data active = normalized activity above about 1.9%;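 also: purified mutant Fbw7 with reduced substrate affinity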
Target sequence (Q969H0 whole entry, looked up): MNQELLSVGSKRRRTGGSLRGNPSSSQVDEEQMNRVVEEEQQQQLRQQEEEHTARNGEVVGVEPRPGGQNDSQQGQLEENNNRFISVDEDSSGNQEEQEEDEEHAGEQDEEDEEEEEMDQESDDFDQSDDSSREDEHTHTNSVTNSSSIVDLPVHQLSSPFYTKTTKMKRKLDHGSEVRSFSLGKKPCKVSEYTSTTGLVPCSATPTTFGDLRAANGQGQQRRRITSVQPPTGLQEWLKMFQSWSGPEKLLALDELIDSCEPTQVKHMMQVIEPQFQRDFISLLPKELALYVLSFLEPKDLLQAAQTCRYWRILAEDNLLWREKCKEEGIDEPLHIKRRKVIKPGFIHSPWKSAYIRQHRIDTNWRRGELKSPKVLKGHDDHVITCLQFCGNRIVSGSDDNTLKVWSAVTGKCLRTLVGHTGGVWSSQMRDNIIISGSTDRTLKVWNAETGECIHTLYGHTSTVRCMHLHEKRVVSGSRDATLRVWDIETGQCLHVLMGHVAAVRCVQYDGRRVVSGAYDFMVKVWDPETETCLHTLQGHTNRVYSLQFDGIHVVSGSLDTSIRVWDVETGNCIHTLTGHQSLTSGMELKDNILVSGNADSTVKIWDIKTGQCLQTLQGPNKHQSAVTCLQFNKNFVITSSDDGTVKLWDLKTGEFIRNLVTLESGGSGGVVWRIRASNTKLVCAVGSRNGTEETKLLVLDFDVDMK
MITF primary: MITF inhibitors, primary screen, biochemical, AlphaScreen, human; 0.91% of 650,000 active; AlphaScreen MITF homodimerization, bead proximity signal; AID 1259374, 2018; inhibition, % at 2.6 µM; in the data active = inhibition above about 50%;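 also: 0% = vehicle wells with protein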
MITF inh conf: MITF inhibitors, retest of hits, confirmation, biochemical, AlphaScreen, triplicate. shares compounds with MITF primary. AlphaScreen MITF homodimerization, biotin/His-MITF beads. inhibition, % at 2.6 µM. 16% of 4,700 active;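 active = inhibition above a cutoff derived from the DMSO control wells, cut at about 28% in these data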;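 also: 0% = MITF dimer wells with DMSO only; inhibitors lower the bead chemiluminescence by keeping MITF from dimerizing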
AS interf DR: AlphaScreen optical interference compounds, dose response, counter-screen, biochemical, HTS; shares compounds with MITF primary; IC50, µM; AID 1259373, 2018; AlphaScreen optical interference counterscreen, cell-free; 6% of 480 active; call rule not given here
AlphaScreen intf2: AlphaScreen optical interference compounds, counter-screen for MITF inhibitor project, biochemical, triplicate | shares compounds with MITF primary | LysRS AlphaScreen counterscreen, signal interference | inhibition, % at 2.6 µM | 7.6% of 4,700 active;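 active = inhibition above a cutoff derived from the DMSO control wells, cut at about 30% in these data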
Starred values were filed as active, the others as inactive; nt = not tested or not shown. A selection: hits, their analogues and other compounds. The true share with any hit is near 3.5%.

SMILES | TEAD-YAP block | GPR151 activ | FBW7 act | MITF primary | MITF inh conf | AlphaScreen intf2 | others
CN1CCN(Cc2cccc3ccccc23)CC1 | 12 | 0 | 0 | 39 | nt | nt
O=[N+]([O-])c1cccc(CN2CCN(Cc3ccccc3)CC2)c1 | 2 | -1 | 0 | 36 | nt | nt
CCc1ccc(CN2CCN(C(C)C)CC2)cc1 | -8 | -2 | 0 | 81* | 29* | -9 | AS interf DR=>6.9
COc1ccc(CN2CCN(C(C)C)CC2)c(OC)c1 | 2 | 0 | 0 | 71* | 7 | 16
C=CCN1C(=O)C2(C(C#N)=C(N)Oc3ccccc32)C(C(=O)OCC)=C1c1ccccc1 (configuration not stated) | 3 | -1 | 0 | 9 | nt | nt
Cc1cccc(OCC(=O)N2CCN(Cc3cccc(Br)c3)CC2)c1 | 0 | -1 | 0 | 61* | 35* | 16 | AS interf DR=>6.5
COc1cccc(CN2CCN(Cc3ccc(C)cc3)CC2)c1 | -12 | -1 | 0 | 77* | 8 | 1
COc1ccccc1N1CCN(Cc2ccccc2C#N)CC1 | 0 | 1 | 0 | 55* | 3 | 6
OCCN1CCN(Cc2cccc(Cl)c2)CC1 | 3 | -1 | 1 | 83* | 1 | 4
Cc1cccc(C)c1-n1nnnc1C1(N(C)O)CCCCC1 | 3 | -1 | 0 | 7 | nt | nt
Fc1ccc(CN2CCN(Cc3ccccc3F)CC2)cc1 | -13 | 2 | 0 | 78* | -7 | -3
Cc1ccccc1N1CCN(Cc2ccc([N+](=O)[O-])cc2)CC1 | -3 | 0 | 0 | 0 | nt | nt
CC(Cc1ccccc1F)NC1CCN(Cc2ccccc2)CC1 (configuration not stated) | -5 | 1 | 0 | -37 | nt | nt
COc1ccc(Cl)cc1NC(=O)c1cccn(Cc2cccc(F)c2)c1=O | 0 | -1 | 0 | 5 | nt | nt
Brc1ccc(CNCCc2c[nH]c3ccccc23)cc1 | 7 | 3 | 1 | 55* | 11 | 19
Fc1cccc(CN2CCN(Cc3ccccc3)CC2)c1 | 8 | -1 | 0 | 64* | -4 | -7
COc1cccc(CN2CCN(c3ccc(F)cc3)CC2)c1 | 8 | 0 | 0 | 43 | nt | nt
COc1cccc(CN2CCN(Cc3ccc(Br)cc3)CC2)c1 | -8 | -1 | 0 | 70* | 4 | 15
O=[N+]([O-])c1cccc(CN2CCN(c3ccc(F)cc3)CC2)c1 | -4 | 2 | 0 | 45 | nt | nt
CCCCCC(=O)N1c2ccc(C)cc2C2CN(C)CCC21 (configuration not stated) | 9 | -1 | 0 | 4 | nt | nt
CC(=O)c1ccc(-c2ccccc2)cc1 | -28 | 0 | 0 | -9 | nt | nt
Fc1cccc(CN2CCN(Cc3ccccc3Cl)CC2)c1 | -9 | -1 | 0 | 78* | -8 | -4
Fc1ccccc1CN1CCN(Cc2ccccc2Cl)CC1 | 7 | 1 | 0 | 65* | 5 | 18
Fc1ccc(CN2CCN(Cc3ccc(F)cc3)CC2)cc1 | 4 | 0 | 0 | 74* | 9 | -7
Cc1ccccc1CN1CCN(Cc2cccc(F)c2)CC1 | -1 | 0 | 0 | 80* | 10 | 15
SMILES | TEAD-YAP block | GPR151 activ | FBW7 act | MITF primary | MITF inh conf | AlphaScreen intf2 | others
O=[N+]([O-])c1ccccc1CN1CCN(Cc2ccc(F)cc2)CC1 | -23 | 0 | 0 | 68* | 16 | 18
CCOC(=O)C1C2NC(=S)N(c3cccc(Cl)c3)C1(C)Oc1c(OC)cccc12 (configuration not stated) | 3 | -1 | 0 | 52* | 34* | 15 | AS interf DR=>5.1
Cc1ccc(C2=CCN(CC(=O)N3CCc4ccccc43)CC2)o1 | 11 | 0 | 2 | 15 | nt | nt
O=[N+]([O-])c1ccc(CN2CCN(Cc3ccccc3)CC2)cc1 | -3 | -1 | 0 | 57* | 3 | 11
CNc1ccccc1C(=O)O | 1 | -3 | 1 | -11 | nt | nt
Cc1cccc(N2CCN(CC(=O)Nc3ccc(Br)cc3C(=O)c3ccccc3Cl)CC2C)c1 (configuration not stated) | 0 | 1 | 0 | 12 | nt | nt
CC(C)N1CCN(Cc2ccc([N+](=O)[O-])cc2)CC1 | -6 | 0 | 0 | 67* | 5 | 6
CCC(CC)N1CCN(Cc2cc(OC)c(OC)c(OC)c2)CC1 | 0 | 1 | 0 | 57* | 2 | 4
CN1CC=C(c2noc(CCC(=O)Nc3ccccc3Cl)n2)CC1 | -8 | -1 | 1 | 12 | nt | nt
CN1CCN(CC#CCOc2ccc(Cl)cc2)CC1 | -8 | -1 | 0 | 54* | 9 | 12
Cc1nc2n(CCN3CCOCC3)c3ccccc3n2c1C(=O)c1cccs1 | 3 | 0 | 0 | -1 | nt | nt
CC(=O)c1ccc(OC(=O)N(C)c2ccccc2)cc1 | -41 | 0 | 0 | -6 | nt | nt
CCC(C)N1CCN(Cc2ccccc2F)CC1 (configuration not stated) | -1 | 0 | 0 | 75* | -2 | 0
CC(C)C/C(=N/O)c1c[nH]c2ccccc12 | -4 | 2 | 0 | -4 | nt | nt
COc1cc(CNCCc2cccc(Cl)c2)c([N+](=O)[O-])cc1OC | 3 | 2 | 0 | 19 | nt | nt
CCN(CC)C(=O)CN1CC=C(c2ccc(C)o2)CC1 | -8 | 0 | 0 | 13 | nt | nt
COc1ccc(O)c(CN2CCN(Cc3ccccc3)CC2)c1 | 4 | -1 | 0 | -1 | nt | nt
C[C@H]1OC[C@@H](C[N+](C)(C)C)O1 | 2 | -1 | 0 | 3 | nt | nt
O=C(O)CCn1cc(C=C2C(=O)NC(=S)NC2=O)c(-c2cccc(Cl)c2)n1 | 10 | 0 | 0 | 1 | nt | nt
O=C(O)CSc1cc(Cl)c2nonc2c1[N+](=O)[O-] | 13 | 1 | 0 | 87* | 85* | 21 | AS interf DR=>6.6
CN1CCN(Cc2c(F)cccc2F)CC1 | 2 | 1 | 0 | 62* | -25 | -2
CN1CCN(Cc2ccccc2F)CC1 | 9 | 0 | 0 | 52* | 1 | 1
CCN1CCN(Cc2cc(OC)c(OC)c(OC)c2)CC1 | 5 | 0 | 1 | 52* | 13 | -6
Cc1ccccc1CN1CCN(C(=O)COc2ccccc2)CC1 | -2 | 2 | 0 | 60* | 8 | 9
COc1ccc(CC(N)c2ccc(OC)c(OC)c2)cc1OC (configuration not stated) | 10 | 0 | 0 | 6 | nt | nt
CN1CCN(Cc2cc(F)ccc2F)CC1 | -10 | 1 | 0 | 69* | 16 | 14
